The source of these data is PubChem BioAssay (NCATS).

Structures are written as SMILES. Values joined by “and” are separate entries in the source; they are usually repeats but may differ in a detail not shown here. Identical values can stand only once. Inconclusive results are not listed. Values without a mark were called inactive. Active and inactive are the calls of the source. The call rests on the fitted dose curve; in most records, active means well fitted cell-killing curve with a large enough effect; inconclusive means small, poorly fitted or top-dose-only effect; inactive means no such curve, though single readings can be large or run the other way.
On the % scale 0 is the no-effect control and ±100 the full control effect; potency means the concentration at half of the fitted maximal effect.

This assay can be described thus: qHTS of pediatric cancer cell lines to identify multiple opportunities for drug repurposing: Primary screen for SK-N-SH cells (AID 1347098). Further: nearly all actives have a fitted effect of over 65% in size. As to conditions: SK-N-SH viability, CellTiter-Glo luminescence, 48 h; series mostly up to 57 µM; activity change, negative = cytotoxic: at the top concentration. The source says: Drug repurposing or repositioning has been offered as a strategy for drug development in oncology programs. This approach has special potential for childhood cancers and other rare or orphan diseases, where the expected return on new drug development has been a disincentive to pharmaceuticals.
In this project we exploit the poly-pharmacology of drugs to discover new indications via phenotypic screening of a panel of 19 well-characterized cell lines derived from solid tumors seen in children and adolescents. The goal is to identify approved drugs with previously unrecognized anticancer properties that has the potential to reveal new mechanisms and biological processes involved in carcinogenesis or drug resistance. We employed a titration-based paradigm (quantitative high-throughput screening or qHTS), where all compounds were tested at multiple concentrations for their effect on cell viability. Concentration-response curves (CRCs) were derived directly from the primary screen, and both potency and efficacy values were used to identify compounds with robust bioactivity profiles. We screened the NIH Chemical Genomics Center (NCGC) Pharmaceutical Collection (NPC) and Mechanism Interrogation Plate (MIPE) small molecule collections of approved and investigational compounds against these cell lines; and measured metabolically active cells after 48 hours of compound treatment as a proxy for cell viability.
Assay Submitter: Nathalia J. Martinez, National Center for Advancing Translational Sciences, National Institutes of Health, Rockville, MD, USA; email: natalia.martinez@nih.gov
[1] Shen, M et al. Quantitative high-throughput phenotypic screening of pediatric cancer cell lines identifies multiple opportunities for drug repurposing. Oncotarget 2017 Dec 19;9(4):4758-4772. PMID 29435139.
The cells were obtained from University of North Carolina (UNC), Pediatric Preclinical Testing Program (PPT), and Coriell Institute (CI).
qHTS cell viability assay:
Cells were assayed in growth media at a density of 500-1,000 cells/well. Five microliters of cells were dispensed into 1,536-well, white, solid-bottom, TC-treated plates (Greiner Bio One) using a multidrop dispenser and incubated at 37 degrees C, 5% CO2, under a humidified atmosphere for 5 hours. Twenty-three nanoliters of compounds and controls (neutral control DMSO or positive control bortezomib at final concentration of 2.3 µM) were subsequently transferred by Kalypsys pintool. For primary screens, the MIPE collection was tested at 11-point dilutions (final concentrations range from 0.78 nM to 46 µM) and the NPC collection at 8-point dilutions (final concentrations range from 0.59 nM to 46 µM). Compounds tested in follow-up screens were assayed at 11-point dilutions. Cells were incubated for 48 hours, followed by addition of 3 µL of CellTiter-Glo (Promega). After a 15 min incubation at room temperature, samples were analyzed for luminescence intensity using a ViewLux High-throughput CCD imager equipped with clear filters.
A general note: Quantitative high-throughput screening tests each substance at several concentrations.
Take `NC(=O)c1cccc(-c2cc(Nc3ccc(OC(F)(F)F)cc3)ncn2)c1`: the “activity change, negative = cytotoxic” value was 11.7%. For `CCOC(=O)C1=C(N)Oc2ccc(Br)cc2C1C(C#N)C(=O)OCC` (stereo not given), the Potency is 24.1 µM (active). The same measure, in the same setting: with `CC/C(=C(\c1ccccc1)c1ccc(OCCN(C)C)cc1)c1ccccc1` the figure was 24.4 µM (active).

As to `NC(=O)[C@@H](CCC(F)(F)F)N(Cc1ccc(-c2ncon2)cc1F)S(=O)(=O)c1ccc(Cl)cc1`, the “activity change, negative = cytotoxic” value is 5.18%. For the molecule `CCS(=O)(=O)N1CC(CC#N)(n2cc(-c3ncnc4[nH]ccc34)cn2)C1`, the Potency is 13.6 µM (active). As for `CCN(CC)CCOC(=O)c1ccc(N)cc1`, the “activity change, negative = cytotoxic” value was 13.4%.

For `O=C1c2ccccc2-[n+]2ccc3c([nH]c4ccccc43)c21`, the Potency is 1.52 µM (active). Same read-out and setting: to `Cc1ccc(F)c(NC(=O)Nc2ccc(-c3cccc4[nH]nc(N)c34)cc2)c1` belongs 24.1 µM (active).

As for `CO[C@H]1C[C@@H]2CC[C@@H](C)[C@@](O)(O2)C(=O)C(=O)N2CCCC[C@@H]2C(=O)O[C@H]([C@H](C)C[C@@H]2CC[C@H](OP(C)(C)=O)[C@H](OC)C2)CC(=O)[C@H](C)C=C(C)[C@@H](O)[C@@H](OC)C(=O)[C@H](C)C[C@H](C)C=CC=CC=C1C`, the “activity change, negative = cytotoxic” value is -1.14%. With `N[C@H](CSC(c1ccccc1)(c1ccccc1)c1ccccc1)C(=O)O`, the “activity change, negative = cytotoxic” value was -19.9%. As for `CC(C)C(=O)Nc1ncc(-c2cc(C(F)F)nn2-c2c(Cl)cccc2Cl)s1`, the Potency was 24.1 µM (active). For `Cc1nnc(C(C)C)n1C1C[C@H]2CC[C@@H](C1)N2CC[C@H](NC(=O)C1CCC(F)(F)CC1)c1ccccc1` (stereo not given in full), the “activity change, negative = cytotoxic” value was 11.6%. `C[C@@H](O)[C@H]1C(=O)N2C(C(=O)O)=C(S[C@@H]3CN[C@H](C(=O)N(C)C)C3)[C@H](C)[C@H]12`: the Potency entry was “inactive”.

As for `CCCNC(=O)NS(=O)(=O)c1ccc(Cl)cc1`, the “activity change, negative = cytotoxic” value was -6.1%. On the same count and under the same terms, to `CC1(C)CCC[C@@]2(C)[C@@H]1CC[C@@]1(C)OC(=O)C[C@H]21` belongs 7.29%. Regarding `N#CC1(c2ccc(NC(=O)c3cccnc3NCc3ccncc3)cc2)CCCC1`, the “activity change, negative = cytotoxic” value was 29%. On the same count and under the same terms, to `O=C(O)[C@H]1O[C@H](Oc2cc3oc(-c4ccccc4)cc(=O)c3c(O)c2O)[C@H](O)[C@@H](O)[C@H]1O` belongs 3.47%; to `C[C@]12CC[C@@H]3c4ccc(O)cc4C[C@@H](CCCCCCCCCS(=O)CCCC(F)(F)C(F)(F)F)[C@H]3[C@H]1CC[C@H]2O` (stereo not given in full), 27.3%.

`CC(=Cc1ccccc1)C=C1SC(=S)N(CC(=O)O)C1=O`: the Potency was 21.5 µM (active). As to `C=C1C(=O)OC2C=C(C)CCC=C(C)CCC12` (stereo not given), the “activity change, negative = cytotoxic” value was 3.56%. Same read-out and setting: to `O=C1NC(=O)C(=Cc2cccc(C(F)(F)F)c2)S1` belongs -12.7%. `Cc1cccc(Nc2nc(-c3ccncc3)cs2)c1`: the “activity change, negative = cytotoxic” value is -8.41%. Same read-out and setting: to `Cn1cc(C=C2C(=O)Nc3cccnc32)c2ccccc21` belongs 13.1%; to `CC[C@@H]1C=C(C)C[C@H](C)C[C@H](OC)[C@H]2O[C@@](O)(C(=O)C(=O)N3CCCC[C@@H]3C(=O)O[C@H](C(C)=C[C@@H]3CC[C@H](Cl)[C@H](OC)C3)[C@H](C)[C@@H](O)CC1=O)[C@H](C)C[C@H]2OC`, 15.8%.

For the molecule `COc1cc(NC(=O)c2ccc(-c3ccc(Cl)cc3)o2)cc(OC)c1`, the Potency is 1.52 µM (active). In the case of `CC(=O)c1ccc(S(=O)(=O)NC(=O)NC2CCCCC2)cc1`, the “activity change, negative = cytotoxic” value is -4.65%.

For the molecule `O=C(NC1CCOCC1)c1ccc(-c2cc(-c3cn[nH]c3-c3ccccn3)ccn2)cc1`, the “activity change, negative = cytotoxic” value was 22.3%. Still for that read-out and setting: with `COC(=O)[C@@H]1[C@H]2C[C@H]3c4[nH]c5ccccc5c4CCN3C[C@@H]2CC[C@@H]1O` the figure was -12.7%. With `COCCCCC(=NOCCN)c1ccc(C(F)(F)F)cc1`, the Potency is 24.1 µM (active). Turning to `CCCCCNC(=O)N1CCC(CN(Cc2ccc(Cl)cc2)Cc2ccc([N+](=O)[O-])s2)C1` (stereo not given), the “activity change, negative = cytotoxic” value was 4.3%. `CCc1ccc(OCc2ccccc2C(=O)Nc2ccc3nc(C)cc(N)c3c2)cc1`: the Potency was 12.1 µM (active). With `COc1cc2ncnc(Nc3ccc(F)c(Cl)c3)c2cc1OCCCN1CCOCC1`, the Potency is 17.5 µM (active) and 27.3 µM (active). Consider `CCN(CC)CCNC(=O)c1ccc(N)cc1`, for which the “activity change, negative = cytotoxic” value was -6.98%. For `CC(C)=CC[C@@H](O)C1=CC(=O)c2c(O)ccc(O)c2C1=O`, the Potency is 6.81 µM (active). Turning to `CC(=O)OC1C(C)OC(Oc2c(-c3ccc(O)cc3)oc3cc(O)cc(O)c3c2=O)C(O)C1OC(C)=O` (stereo not given), the “activity change, negative = cytotoxic” value was -11.6%. In the case of `Clc1ccc(C(c2ccc(Cl)cc2)n2cc[n+](CC(OCc3ccc(Cl)cc3Cl)c3ccc(Cl)cc3Cl)c2)cc1` (stereo not given), the Potency was 24.1 µM (active). On to `CC=C(C)C(=O)O[C@H]1C(C)=C[C@]23C(=O)[C@@H](C=C(CO)[C@@H](O)[C@]12O)[C@H]1[C@@H](C[C@H]3C)C1(C)C`, for which the “activity change, negative = cytotoxic” value is -8.78%. On to `O=C1C(Cl)=C(NCCN2CCOCC2)C(=O)c2ncccc21`, for which the Potency is 7.64 µM (active). Still for that read-out and setting: to `O=C(N[C@@H](c1ccccc1)[C@@H]1CCCCN1)c1cccc(C(F)(F)F)c1Cl` belongs 21.5 µM (active). For the molecule `O=C(NCCN1CCOCC1)c1ccc(Cl)cc1`, the “activity change, negative = cytotoxic” value was 4.3%.
